High-throughput results: PubChem BioAssay, Broad Institute
aSyn 5UTR act: Activators via SNCA 5'UTR binding, MLPCN; alpha-synuclein 5'UTR reporter, activators screen; AID 1814; 7.1% of 300,000 active; activity score, % (tested at 7.5 µM), hits read low; in the data active means activity score below about -60%
* hit, by the source's call. A selection follows.

SMILES	aSyn 5UTR act
CCS(=O)(=O)N1Cc2ccccc2CC1C(=O)Nc1cccc(C)c1 (stereo not given)	-102*
Cn1c(=O)c(C(=O)NCc2ccccc2Cl)c(O)c2ccccc21	-78*
CCOc1ccc(NC(=O)c2ccccn2)cc1	104
O=C(NC(=S)Nc1ccccc1)C1CCCCC1	-63*
COc1ccc(/C=C/C(=O)c2ccc(NC(=O)c3cccs3)cc2)cc1OC	-94*
COC(=O)c1ccc(NC(=O)c2cccc(Cl)c2)o1	-86*
Cc1cc(C)cc(NC(=O)CSc2nnc(-c3ccccc3Br)o2)c1	-67*
CC(=O)c1cccc(NC(=O)c2cc(C(C)C)on2)c1	-101*
Cc1ccc(-c2nc3ccccn3c2C=O)cc1	-108*
Cc1cccc(NC(=O)C2COc3ccccc3O2)c1 (stereo not given)	-115*
COc1cc(/C=N/NC(=O)CC2(C)OCCCO2)ccc1OCc1ccccc1	-65*
CCC(=O)Nc1ccc(NC(=O)C23CC4CC(CC(C4)C2)C3)cn1	-94*
N/C(=N\OC(=O)c1ccco1)c1cccnc1	-78*
CCCCCCCCCn1c2c(c(=N)c3c1CCC3)CCCC2	90
Cc1cc(C(=O)COC(=O)C2=COCCO2)c(C)n1-c1ccc2c(c1)OCO2	-134*
Nc1c(-c2ccccc2)cnn1-c1ccccc1	-110*
c1ccc(Nc2cccc(Nc3ccccc3)c2)cc1	-86*
Oc1ccc(/C=C/c2cnccn2)cc1	-171*
CN(c1ccc(C(=O)Nc2ccccn2)cc1)S(=O)(=O)c1ccccc1	-133*
O/N=C/c1ccc(OCc2ccccc2)c(Br)c1	-142*
CN(C)/C=C/C(=O)c1ccc(Br)cc1	-70*
COc1ccc(/C=C/C(=O)NC(=S)Nc2ccccn2)cc1	-94*
COc1cccc(NC(=O)COc2ccccc2)c1	-144*
COc1ccc(OC)c(/C=N\Nc2nccs2)c1	-65*
Cc1cc(CN(C)C(=O)c2cc(COc3ccc(F)cc3Cl)on2)n[nH]1	-75*
SMILES	aSyn 5UTR act
COc1ccccc1NC(=O)CSc1ccc(-c2ccc(-n3cccn3)cc2)nn1	-113*
Cc1ccsc1/C=N/N1CCN(c2ccccc2)CC1	-148*
CCSc1nnc(-c2ccc(Cl)cc2Cl)o1	-260*
Cc1cc2nc(N3CCN(C(=O)c4ccco4)CC3)sc2cc1C	-129*
Clc1nnc(NN=C2CCCC2)c2ccccc12	-194*
Nc1ccc(-c2ncc(-c3ccccc3)o2)cc1	86
Cc1ccc(-n2c(C)cc(C(=O)COC(=O)c3ccc[nH]c3=O)c2C)cc1	-122*
CC1=CC(C)(C)N=C(Nc2ccc(C)cc2)S1	-169*
COc1ccccc1/C=N/Nc1nccnc1Cl	-98*
CCCOc1ccc(-c2nc(OC)c3ccccc3n2)cc1	-85*
O=C(N/N=C/c1ccc2c(c1)OCO2)c1cccc2ccccc12	-109*
CSc1nnc(NC(=O)c2ccc(C)c(S(=O)(=O)N3CCOCC3)c2)s1	-73*
O=C1N/C(=N\N=C\c2cccnc2)SC1Cc1ccc(SC(F)F)cc1 (stereo not given)	55
Cc1sc2nc3ccc(N4CCCCC4)nn3c(=O)c2c1C	-181*
Cc1cccc(/C=C(\C(=O)C(=O)O)c2ccc3ccccc3n2)c1	-118*
Cc1ccc(N=Cc2cccc(O)c2O)c(C)c1	-62*
CCN1CCN(S(=O)(=O)c2ccc(Cl)c(C(=O)NCCc3ccccc3)c2)CC1	-69*
Clc1ccccc1OCCn1nnc2ccccc21	-169*
O=C(NC1CCCCCC1)c1ccc(N2CCCC2=O)cc1	-101*
Cc1ccc(OCCCn2c(CO)nc3ccccc32)cc1	-62*
Cc1ccc(NC(=O)CNCc2cccs2)cc1Br	-85*
Cc1cc(C)c2nc(N3CCCC(C(=O)NCCN4CCOCC4)C3)sc2c1 (stereo not given)	-74*
COc1cccc(C(=O)N/N=C(\C)c2ccc(NC(=O)Cc3ccccc3)cc2)c1OC	-88*
CN(C)c1ccc(C(=O)c2ccc(N(C)C)c3ccccc23)cc1	89
Cc1cc(NC(=O)c2cc3cccc([N+](=O)[O-])c3[nH]2)ccc1F	-93*
SMILES	aSyn 5UTR act
Cc1ccc(/C(N)=N/OC(=O)Cc2cccs2)cc1	-169*
COc1ccc(Cn2c(/C=C/c3ccccc3)nc3ccccc32)cc1	-202*
O=C(c1ccc2ccccc2c1)N1CCc2ccccc21	-100*
COc1ccccc1/C=N/NC(=O)c1nnn(-c2nonc2N)c1-c1cccs1	-80*
CCOC(=O)c1nnc2cc(-c3ccc(Br)cc3)nn2c1C	-114*
O=C(NC1CCCCCC1)c1cc2ccccc2oc1=O	-139*
CC(C)(C)NC(=O)CSc1nc(-c2ccc(F)cc2)cs1	-181*
O=C(Nc1nc2ccc([N+](=O)[O-])cc2s1)C1CCCO1 (stereo not given)	-153*
CC(/C=N/N1CCN(c2ccccc2)CC1)=C\c1ccco1	-101*
CCOc1cc(N(CC)CC)ccc1/C=C(/C#N)c1nc2ccccc2[nH]1	-107*
S=C(Nc1cccnc1)Nc1cccc2cnccc12	66
O=C(N/N=C/c1ccc(Cl)c([N+](=O)[O-])c1)c1cnccn1	-72*
COc1ccc(C(=O)NCCn2cc(SCC(=O)Nc3nnc(C)s3)c3ccccc32)cc1	-69*
O=C(N/N=C/c1cccs1)c1cc(-c2cccc3ccccc23)n[nH]1	-104*
O=[N+]([O-])c1cccc(/C=N/Nc2cc(N3CCOCC3)ncn2)c1	-90*
O=C1c2ccccc2C(Nc2ccc3c(c2)OCCO3)N1Cc1ccc2c(c1)OCO2 (stereo not given)	-72*
C/C=C(\C)c1nnc(NC(=O)c2ccco2)s1	-78*
C/C(=N\NC(=O)C(C)Oc1ccc([N+](=O)[O-])cc1)c1ccccn1 (stereo not given)	72
COC(=O)c1ccc(OCC(=O)c2ccccc2)cc1	-133*
CCCCc1ccc(NC(=O)Nc2cnccn2)cc1	-98*
Cc1ccc(NC(=O)/C(C#N)=C(\N)C(Cl)(Cl)Cl)nc1	-68*
CC(=O)c1cnc(Nc2cccc(C)c2)s1	-137*
Cc1ccc(NC(=O)c2c(C)nc3ccccn23)cc1C	-152*
CCCCCOc1ccc(Br)cc1/C(C)=N/NC1=NCCN1	88
COc1ccc(-n2c(C)cc(/C=C3\SC(=O)NC3=O)c2C)cc1	-146*
SMILES	aSyn 5UTR act
Cc1cccnc1NC(=O)COc1ccc2c(c1)CCC2	-94*
COCc1nc2ccccc2n1Cc1ccc(Br)cc1	-80*
CC(C)c1ccc(N(C(=O)c2cc3ccccc3oc2=O)C2C=CS(=O)(=O)C2)cc1 (stereo not given)	-122*
CCOC(=O)c1c(NC2OC(=O)c3c2ccc(OC)c3OC)sc(C(=O)OC(C)(C)C)c1C (stereo not given)	-80*
CCCc1cc(C(=O)Nc2cc(Cl)ccc2O)no1	-162*
O=C(NC(=S)Nc1ccccc1Br)c1ccco1	-86*
O=C(O)Cc1sc(Nc2ccc(Cl)cc2)nc1-c1cccs1	-188*
COc1ccc(-c2nc(-c3ccccc3OC)no2)cc1OC	-231*
CCCCNc1c(-c2cccc(-c3cc(C(C)=O)cs3)c2)nc2ccc(C)cn12	-71*
CC(C)(C)S(=O)(=O)c1cnc2c(-c3ccsc3)cnn2c1N	-74*
COc1ccc(-c2cc3cc(OC)c(OC)cc3c(C)n2)cc1	-105*
Oc1oc(-c2ccccc2)nc1/C=N/c1ccccn1	-86*
COc1cccc(CNc2ccc3c(c2)ncn3C(C)C)c1OC	-87*
O=C(Cc1nc2ccccc2s1)c1ccc(O)cc1O	-147*
COc1ccc(Nc2c([N+](=O)[O-])ccc3c2=NC2(CCCCC2)N=3)cc1	-64*
Cc1ccc(-c2nnc(-c3cccc(NC(=O)c4cccs4)c3)o2)cc1	-94*
COc1cccc(-c2nc(-c3ccccn3)no2)c1OC	-219*
CCCCCC(=O)N[C@@H](c1ccccc1)[C@@H](O)C(=O)O[C@H]1C[C@@]2(O)[C@@H](OC(=O)c3ccccc3)C3[C@](C)(C(=O)[C@H](OC(C)=O)C(=C1C)C2(C)C)[C@@H](O)C[C@H]1OC[C@@]31OC(C)=O (stereo not given in full)	87
Cn1nc(/C=C/c2ccccc2)ccc1=O	-190*
